# Measured values taken from PubChem BioAssay (NCATS).
# Inconclusive results are not listed. A call without a number means that no potency is given here. The source made the active and inactive calls. Unless noted, calls follow the shape of the dose curve; as a rule, active = well fitted curve in the direction sought with a large enough effect; inconclusive = small, poorly fitted or top-dose-only effect, or another doubt; inactive = no such curve, though single readings can be large; an effect the other way counts as inactive or inconclusive.
# How the values were obtained:
# [1] = qHTS assay for measurement of the activity of small molecule inhibitors on Zika virus induced Caspase-3 activity in human iPSC derived neural progenitor cells (hNPCs) (AID 1224857); also: nearly all actives have a fitted effect of over 65% in size
# Outline: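 Human iPSC-derived neural progenitor cells pretreated 1 hr with compounds, then infected with Zika virus (2 FFU/cell) for 6 hours at 37 C. Caspase-3/7 measured by Caspase-Glo luminescence; % inhibition calculated from induction scaled to uninfected (0%) and infected (100%) wells.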
# [2] = qHTS assay for measurement of the activity of small molecule inhibitors on Zika virus induced Caspase-3 activity in human astrocytoma cells (AID 1224859)
# Outline: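 SNB-19 astrocytoma cells, 250/well, pretreated 1 h with compounds, then Zika virus at 2 FFU/cell for 6 h at 37 C; Caspase-Glo 3/7 luminescence after 30 min; percent inhibition normalised to uninfected and infected controls.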
# [3] = qHTS assay to identify small molecule inhibitors of chordoma cells - UCH-1 (AID 1259355); also: nearly all actives have a fitted effect of over 55% in size
# Outline: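 A 48hr growth-inhibition format: each drug tested at 15 concentrations together with added auranofin, camptothecin, doxorubicin, rubitecan and topotecan, with cell viability quantified as CellTiter-Glo luminescence.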
# [4] = P-glycoprotein substrates identified in KB-8-5-11 adenocarcinoma cell line, qHTS therapeutic library screen (AID 1346987); also: nearly all actives have a fitted effect of over 65% in size; also: potency is read from the fitted curve at half-maximal effect
# Outline: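 Human cervical adenocarcinoma KB-8-5-11 cells, selected in colchicine to over-express P-gp and assayed without it, were exposed for 72 h to titrated compounds. An ATP-based luminescent viability signal gave AC50.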
# [5] = NS1 protein of Zika virus - qHTS assay to identify small molecule inhibitors in human HEK 293 cells (AID 1347053); also: nearly all actives have a fitted effect of over 55% in size; also: potency is read from the fitted curve at half-maximal effect
# Outline: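 Read-out is a two-antibody TR-FRET for ZIKV NS1, normalized between uninfected cells and infected cells. Compound added 1 h before MR766 infection at MOI 0.5; human HEK 293 cells incubated 24 h, 37 C.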
# [6] = qHTS profiling for inhibitors of Plasmodium falciparum (DD2) proliferation (AID 743323; call rule not given here); conditions: lower = more inhibition; at 28.7 µM (top of the series) unless noted
# Outline: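 Parasite DNA quantified by SYBR Green fluorescence (ex 485, em 535 nm) after saponin/Triton lysis and overnight dark incubation. Cultures: 0.3% parasitemia, 2.5% hematocrit, 72 h, 37 C; data scaled between DMSO and 0.29 uM artemisinin.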
# [7] = qHTS profiling for inhibitors of Plasmodium falciparum (HB3) proliferation (AID 743324); conditions: Plasmodium falciparum HB3 blood-stage proliferation; at 28.7 µM (top of the series) unless noted
# Outline: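 SYBR Green fluorescence (485 ex/535 em) of lysed cultures, incubated overnight at room temperature in the dark, quantifies parasite DNA. Infected erythrocytes at 0.3% parasitemia and 2.5% hematocrit were exposed 72 h; values normalized to DMSO and 0.29 uM artemisinin controls.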
# [8] = qHTS profiling of the MIPE4 collection as inhibitors of Plasmodium falciparum (3D7) proliferation (AID 743344; call rule not given here); conditions: P. falciparum 3D7 in erythrocytes, SYBR Green DNA fluorescence, 72 h; at 28.5 µM (top of the series) unless noted
# Outline: (§1)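 Parasite DNA was quantified by SYBR Green I fluorescence (ex 485, em 535 nm) after overnight lysis in saponin/Triton buffer at room temperature. Cultures at 0.3% parasitemia and 2.5% hematocrit were first exposed to compound for 72 h at 37 C; signals were normalised to artemisinin (0.29 uM) and vehicle wells.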
# [9] = qHTS profiling of the MIPE4 collection as inhibitors of Plasmodium falciparum (DD2) proliferation (AID 743345; call rule not given here); conditions: P. falciparum Dd2 in erythrocytes, SYBR Green DNA, 72 h; at 28.5 µM (top of the series) unless noted
# Outline: as §1
# [10] = qHTS profiling of the MIPE4 collection as inhibitors of Plasmodium falciparum (DD2) proliferation (Rep 2) (AID 743346; call rule not given here); conditions: P. falciparum Dd2 in erythrocytes, SYBR Green DNA, 72 h; at 28.5 µM (top of the series) unless noted
# Outline: as §1
# [11] = qHTS profiling of the MIPE4 collection as inhibitors of Plasmodium falciparum (HB3) proliferation (AID 743347; call rule not given here); conditions: P. falciparum HB3 in erythrocytes, SYBR Green DNA, 72 h; at 28.5 µM (top of the series) unless noted
# Outline: as §1
# [12] = Natriuretic polypeptide receptor (hNpr1) antagonism - Pilot counterscreen GloSensor control cell line (AID 1347045; calls by dose curve)
# Outline: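 The SNP-driven cGMP luminescence signal (50 uM, 20 min, room temperature) was measured in GloSensor HEK293 control cells. Compounds were tested as a LOPAC titration series and preincubated for 30-50 min.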
# [13] = qHTS assay to identify small molecule inhibitors of chordoma cells - UCH-2 (AID 1259356)
# [14] = Identifying Small Molecule Inhibitors of Pancreatic Cancer Stem Cells (SN12C, Adherent) (AID 1259358); conditions: viability/growth inhibition;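 also: potency is read from the fitted curve at half-maximal effect; cell survival measured after 48 h of compound exposure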
# Outline: (§2)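 Luminescent ATP readout (CellTiter-Glo) quantifies surviving cells after a 48 h drug incubation. Normalization uses DMSO wells as no inhibition and media-only wells as full inhibition; bortezomib served as positive control.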
# [15] = Identifying Small Molecule Inhibitors of Pancreatic Cancer Stem Cells (Panc1, Spheroid) (AID 1259359); conditions: Panc1 spheroid cancer stem cell viability;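 also: potency is read from the fitted curve at half-maximal effect; compound exposure lasted 48 h before reading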
# Outline: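 Cytotoxicity read by CellTiter-Glo luminescence after 48 h compound exposure at 37C; percent activity scaled between DMSO-treated cells and cell-free wells. Spheroid formats used cells pre-formed 14 days in stem cell media on hydrogel.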
# [16] = Identifying Small Molecule Inhibitors of Pancreatic Cancer Stem Cells (SN12C, Spheroid) (AID 1259360); conditions: SN12C spheroid viability; also: potency is read from the fitted curve at half-maximal effect
# Outline: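 Spheroids grown 14 days in stem cell media on hydrogel-coated nonadherent plates; 2D lines seeded directly. Compounds added after 4 h attachment, 48 h at 37C, 5% CO2; CellTiter-Glo luminescence normalized to DMSO (no inhibition) and no-cell wells (full inhibition).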
# [17] = Identifying Small Molecule Inhibitors of Pancreatic Cancer Stem Cells (A278, Adherent) (AID 1259361); also: nearly all actives have a fitted effect of over 35% in size
# Outline: as §2
smiles,measurement,setting,value
CCC(C(=O)OCCN(CC)CC)c1ccccc1 (stereo unspecified),outcome,[1],inactive
same,outcome,[2],inactive
same,Potency,[3],inactive
same,Potency,[4],inactive
same,Potency,[5],inactive
COc1cccc(CCc2ccccc2OCC(CN(C)C)OC(=O)CCC(=O)O)c1 (stereo unspecified),"activity, percent of control",[6],1.06%
same,"remaining proliferation (% of control), lower = more inhibition",[7],1.2%
same,"parasite growth, % of DMSO control",[8],7.32%
same,"parasite growth remaining, % of DMSO control (lower = more inhibition)",[9],11.9%
same,"parasite growth, % of control (lower = inhibition)",[10],21.2%
same,"growth, % of control",[11],5.27%
same,outcome,[1],inactive
same,outcome,[2],inactive
same,Potency,[3],inactive
same,Potency,[5],inactive
CCC(NC(C)C)C(O)c1ccc(O)c(O)c1 (stereo unspecified),outcome,[1],inactive
same,outcome,[2],inactive
same,Potency,[3],inactive
same,Potency,[4],inactive
same,outcome,[12],inactive
same,Potency,[5],inactive
CN(C)CC/C=C1/c2ccccc2COc2ccc(CC(=O)O)cc21,outcome,[1],inactive
same,outcome,[2],inactive
same,Potency,[3],inactive
same,Potency,[4],inactive
same,Potency,[5],inactive
NC(CO)(CO)CO,outcome,[1],inactive
same,outcome,[2],inactive
same,Potency,[3],inactive
same,Potency,[4],inactive
same,Potency,[5],inactive
CC(CCc1ccccc1)NCC(O)c1ccc(O)c(C(N)=O)c1 (stereo unspecified),outcome,[1],inactive
same,outcome,[2],inactive
same,Potency,[3],inactive
same,Potency,[5],inactive
C#C[C@]1(O)CC[C@H]2[C@@H]3CCC4=CC(=O)CC[C@@H]4[C@H]3CC[C@@]21C,outcome,[1],inactive
same,outcome,[2],inactive
same,Potency,[3],inactive
same,Potency,[5],inactive
CCCOC(C(=O)OC1CCN(C)CC1)(c1ccccc1)c1ccccc1,outcome,[1],inactive
same,outcome,[2],inactive
same,Potency,[3],inactive
same,Potency,[5],inactive
C[N+]1(CCCCC[N+]2(C)CCCC2)CCCC1,outcome,[1],inactive
same,outcome,[2],inactive
same,Potency,[3],inactive
same,Potency,[4],inactive
same,outcome,[12],inactive
same,Potency,[5],inactive
CCCCCCC[N+](CC)(CC)CCCCc1ccc(Cl)cc1,outcome,[1],inactive
same,outcome,[2],inactive
same,Potency,[3],inactive
same,Potency,[4],inactive
CCCCOc1cc(C(=O)NCCN(CC)CC)c2ccccc2n1,outcome,[1],inactive
same,outcome,[2],inactive
same,Potency,[3],inactive
same,Potency,[4],inactive
same,Potency,[5],inactive
O=c1c(-c2ccccc2)c1-c1ccccc1,outcome,[1],inactive
same,outcome,[2],inactive
same,Potency,[13],inactive
Cc1cccc(C)c1NC(=O)CN1CCN(CCCC(c2ccc(F)cc2)c2ccc(F)cc2)CC1,"parasite growth, % of DMSO control",[8],13.4%
same,"parasite growth remaining, % of DMSO control (lower = more inhibition)",[9],52.4%
same,"parasite growth, % of control (lower = inhibition)",[10],19.6%
same,"growth, % of control",[11],8.04%
same,outcome,[1],inactive
same,outcome,[2],inactive
same,Potency,[3],inactive
same,Potency,[13],inactive
same,Potency,[5],inactive
CN1C2CCC1CC(OC(=O)c1c[nH]c3ccccc13)C2 (stereo unspecified),outcome,[1],inactive
same,outcome,[2],inactive
same,Potency,[3],inactive
same,outcome,[12],inactive
same,Potency,[5],inactive
CCOC(=O)/C=C(C)/C=C/C=C(C)/C=C/c1c(C)cc(OC)c(C)c1C,outcome,[1],inactive
same,outcome,[2],inactive
same,Potency,[3],inactive
same,Potency,[5],inactive
CC(=O)c1ccc2c(c1)N(CCCN1CCC(CCO)CC1)c1ccccc1S2,outcome,[1],inactive
same,outcome,[2],inactive
same,Potency,[3],inactive
same,Potency,[4],inactive
same,Potency,[5],inactive
Oc1ccc(Cl)c2cccnc12,outcome,[1],inactive
same,outcome,[2],inactive
same,Potency,[3],inactive
same,Potency,[4],inactive
COc1cc(C(=S)N2CCOCC2)cc(OC)c1OC,outcome,[1],inactive
same,outcome,[2],inactive
same,Potency,[3],inactive
same,Potency,[4],inactive
same,Potency,[5],inactive
O=C(Nc1ccc(Oc2ccc(Cl)cc2)c(Cl)c1)c1cc(I)cc(I)c1O,outcome,[1],inactive
same,outcome,[2],inactive
same,Potency,[3],inactive
same,Potency,[5],inactive
O=S1(=O)c2cccc3cccc(c23)N1CCCN1CCN(c2ccc(F)cc2)CC1,outcome,[1],inactive
same,outcome,[2],inactive
same,Potency,[3],inactive
same,Potency,[5],inactive
CCOC(=O)c1cccc(N)c1,outcome,[1],inactive
same,outcome,[2],inactive
same,Potency,[3],inactive
same,Potency,[4],inactive
COc1cc2c(cc1OC)[C@@H]1CC(=O)[C@@H](CC(C)C)CN1CC2,outcome,[1],inactive
same,outcome,[2],inactive
same,Potency,[13],inactive
CC(=O)N/N=C/c1ccc([N+](=O)[O-])o1,outcome,[1],inactive
same,outcome,[2],inactive
same,Potency,[3],inactive
same,Potency,[4],inactive
same,Potency,[5],inactive
CC1=C(C(=O)OC(C)C)C(c2cccc([N+](=O)[O-])c2)C(C(=O)OC2CN(C(c3ccccc3)c3ccccc3)C2)=C(N)N1 (stereo unspecified),"parasite growth, % of DMSO control",[8],6.8%
same,"parasite growth remaining, % of DMSO control (lower = more inhibition)",[9],7.73%
same,"parasite growth, % of control (lower = inhibition)",[10],24.4%
same,"growth, % of control",[11],9.79%
same,outcome,[1],inactive
same,outcome,[2],inactive
same,Potency,[3],inactive
same,Potency,[13],inactive
COc1cc(-c2ccc(=O)[nH]n2)ccc1OC(F)F,outcome,[1],inactive
same,outcome,[2],inactive
same,Potency,[3],inactive
same,Potency,[4],0.116 µM (active)
same,Potency,[5],inactive
CC(=O)N(O)CCCCCNC(=O)CCC(=O)N(O)CCCCCNC(=O)CCC(=O)N(O)CCCCCN,outcome,[1],inactive
same,outcome,[2],inactive
same,Potency,[13],inactive
same,Potency,[4],inactive
same,Potency,[5],inactive
CC(C)(C)CC(C)(C)c1ccc(OCCOCC[N+](C)(C)Cc2ccccc2)cc1,outcome,[1],inactive
same,outcome,[2],inactive
same,Potency,[13],inactive
same,Potency,[4],inactive
same,Potency,[5],12.6 µM (active)
Oc1ccc(O)cc1,outcome,[1],inactive
same,outcome,[2],inactive
same,Potency,[13],inactive
same,Potency,[4],inactive
same,Potency,[5],inactive
COc1cccc2c1C(=O)c1c(O)c3c(c(O)c1C2=O)C[C@@](O)(C(=O)CO)C[C@@H]3O[C@H]1C[C@H](N)[C@H](O)[C@H](C)O1,"activity, percent of control",[6],-2.65%
same,"remaining proliferation (% of control), lower = more inhibition",[7],-0.62%
same,outcome,[1],inactive
same,outcome,[2],inactive
same,Potency,[13],inactive
same,Potency,[14],3.32 µM (active)
same,Potency,[15],5.9 µM (active)
same,Potency,[16],18.7 µM (active)
same,IC50 (viability decrease),[17],0.418 µM (active)
same,Potency,[4],inactive
